# The list is not random: actives were taken first. Their share in the collection is about 2.4%.
# D2 PAM-1: HTS Assay for Positive Allosteric Modulators of the Human D2 Dopamine Receptor: Primary Screen for Potentiators; D(2) dopamine receptor (Homo sapiens), P14416; HEK293 T-REx D2, calcium flux, EC20 dopamine potentiation; potentiation, % at 10 µM; 340,000 compounds, 0.34% hits; AID 485347, 2010;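 active means potentiation over 3 SD above the plate norm, cut at about 30% in these data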; further: 0% is about no effect
# Target sequence (P14416 whole entry, looked up): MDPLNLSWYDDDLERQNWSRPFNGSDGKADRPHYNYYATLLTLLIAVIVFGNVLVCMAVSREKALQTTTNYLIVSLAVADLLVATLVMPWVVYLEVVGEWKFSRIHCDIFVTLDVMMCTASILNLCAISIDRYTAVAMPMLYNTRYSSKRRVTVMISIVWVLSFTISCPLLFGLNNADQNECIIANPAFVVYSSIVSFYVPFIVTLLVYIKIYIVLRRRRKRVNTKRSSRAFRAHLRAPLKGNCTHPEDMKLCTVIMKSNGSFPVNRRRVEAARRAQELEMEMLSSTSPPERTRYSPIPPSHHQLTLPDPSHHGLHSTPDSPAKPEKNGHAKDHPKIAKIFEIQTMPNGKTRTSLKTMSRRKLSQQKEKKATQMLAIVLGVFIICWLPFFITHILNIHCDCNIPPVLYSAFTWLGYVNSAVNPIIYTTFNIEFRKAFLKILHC
#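 Cells plated with tetracycline inducer and held overnight at 30 C; calcium dye loaded 30–90 min at room temperature; baseline taken, compound added and read 180 s; EC20 dopamine then added and read 180 s.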
# D2 PAM-2: Beta-Arrestin HTS for Positive Allosteric Modulators of the Human D2 Dopamine Receptor: Potentiators | D(2) dopamine receptor (Homo sapiens), P14416 | DiscoveRx D2 beta-arrestin cells, luminescence, 90 min; 100% = 57 uM dopamine signal | potentiation, % (test concentration not listed) | 360,000 compounds, 0.23% hits | AID 624464, 2012; in the data active means potentiation above about 50%; inconclusive means mostly about 30% to 49%
#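 PathHunter beta-arrestin assay in DiscoveRx D2 cells. Compounds were added with an EC20 of dopamine (50 nM final) for 90 min at 37 deg C. Luminescence was read 1 h after detection reagent, with 57 uM dopamine as the EC100 control.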
# D2 ag-1: HTS Assay for Allosteric Agonists of the Human D2 Dopamine Receptor: Primary Screen for Agonists; D(2) dopamine receptor (Homo sapiens), P14416; HEK293 T-REx D2 cells, calcium flux agonist mode; activation, % at 2 µM; 340,000 compounds, 0.53% hits;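 active means activation over 3 SD above normal in the single-dose calcium agonist read, cut at about 30% in these data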; further: 0% is about no effect
#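 HEK293 Trex D2 cells, tetracycline-induced, o/n 30 C 5% CO2; no-wash Ca dye, RT 30–90 min; 10-cycle baseline, 23 nl cpd added, kinetic Ca read 180 s; agonist hits = positive Ca response.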
# D2 ag-2: Beta-Arrestin HTS for Positive Allosteric Modulators of the Human D2 Dopamine Receptor: Agonists; AID 624465, 2012; DiscoveRx PathHunter D2 beta-arrestin, luminescence, 90 min; 100% = 57 uM dopamine signal; D(2) dopamine receptor (Homo sapiens), P14416; 360,000 compounds, 0.084% hits; activation, % (no concentration beside the values); in the data active means activation above about 40%; inconclusive means between about 15% and that limit
#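 DiscoveRx PathHunter D2 beta-arrestin cells (2,100/well) attached overnight, then compound-stimulated 90 min at 37 C in HBSS/10 mM HEPES/0.1% Tween-20 buffer; beta-galactosidase complementation read by luminescence after 1 h at ambient temperature. Dopamine 57 uM final (EC100) as control.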
# D2 antagonist: HTS Assay for Allosteric Antagonists of the Human D2 Dopamine Receptor: Primary Screen for Antagonists; HEK293 TREx D2 cells, calcium flux, dopamine EC80; AID 485344, 2010; D(2) dopamine receptor (Homo sapiens), P14416; 340,000 compounds, 2% hits; inhibition, % at 10 µM; in the data active means inhibition above about 30%; inactive means below that, where a call was filed; further: 0% is about no effect
#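 Compounds are added to dye-loaded, induced HEK293 T-REx cells coupled to calcium release via D2; after a 3 min kinetic read an EC80 dopamine stimulus is given and fluorescence is recorded for 3 more min.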
# * = called active by the depositor; ? = inconclusive; nt = no result shown.
SMILES,D2 PAM-1,D2 PAM-2,D2 ag-1,D2 ag-2,D2 antagonist
CC1CCCN(C(=O)c2ccc(CSc3nc4ccncc4n3Cc3ccccc3)cc2)C1 (stereo not drawn),10,nt,0,nt,nt
O=C(Nc1cc(C(F)(F)F)ccc1Cl)C1CCN(c2nnc(-n3cccc3)s2)CC1,-18,-22,0,0,62*
COc1c(Cl)cccc1-c1cn2ccc(C)cc2n1,-15,-6,0,3,35*
O=C1C2CCCN2C(=O)N1CCCCN1CCN(c2ccc(F)cc2)CC1 (stereo not drawn),-20,-23,12,0,40*
CCN(CC)C(=O)N1c2ccccc2C=Cc2ccccc21,-2,0,0,-3,-4
Cc1cc(C)c(NC(=O)C2CCCN(S(=O)(=O)c3c(C)noc3C)C2)c(C)c1 (stereo not drawn),30,nt,-1,nt,nt
CN(C)S(=O)(=O)c1ccc2c(c1)N(CC(=O)NCc1cccc(Br)c1)C(=O)CS2,-4,nt,0,nt,nt
Cc1nc2sccn2c(=O)c1S(=O)(=O)Nc1cc(C(F)(F)F)ccc1Cl,-2,nt,-1,nt,nt
CN(CC(=O)Nc1cc(S(=O)(=O)N2CCCC2)ccc1Cl)Cc1ccc2c(c1)OCO2,-16,-8,-1,-2,32*
Cc1ccc(NC(=O)C2CCCN(S(=O)(=O)c3ccc4c(c3)CCCC(=O)N4)C2)cc1Cl (stereo not drawn),1,nt,nt,nt,nt
c1ccc(-c2cnc(SCCN3CCOCC3)n2CC2CCCO2)cc1 (stereo not drawn),-9,-16,0,1,34*
CCCN(CCC)CCCNC(=O)C(NS(=O)(=O)c1ccc2c(c1)CCC(=O)N2)c1ccccc1 (stereo not drawn),0,-9,2,1,45*
COc1ccccc1-c1c(C)[nH]n2c(=O)c(Cc3ccccc3)c(C)nc12,-22,-17,0,0,54*
NNc1ncnc2c1cnn2-c1ccccc1,6,-7,0,-4,31*
CCOC(=O)c1cccc(NC(=O)c2ccc3c(Cl)c4c(nc3c2)CCC4)c1,4,nt,-1,nt,nt
COc1ccc(N(CC(=O)Nc2cc(C)ccc2C)S(=O)(=O)c2ccc(OC)c(OC)c2)cc1,-11,nt,-3,nt,nt
Cc1ccc(O)c(C=Nc2cc(C)ccc2O)c1,nt,58*,nt,7,nt
CC1CCN(CCOc2ccc(Cl)c(Cl)c2)CC1,-26,-14,6,-4,84*
C=CCNCCOc1c(C)cc(C)cc1Cl,-22,-29,0,-1,32*
Cc1ccc(S(=O)(=O)NC(=O)Nc2cccc([N+](=O)[O-])c2)cc1,1,-8,0,1,68*
COc1cccc(NC(=O)C2CC(=O)N(Cc3ccco3)C2)c1 (stereo not drawn),-1,-1,1,-6,37*
CCOc1ccc(-c2nn(CC(=O)NC3CCCCC3)c3c2cnc2ccc(C)cc23)cc1,7,nt,0,nt,nt
Cc1cc(C)cc(NC(=O)C(=O)NCC(c2ccc3c(c2)OCO3)N2CCOCC2)c1 (stereo not drawn),1,nt,-2,nt,nt
FC(F)Oc1ccc(/C=N/c2c(-c3ccc(OC(F)F)cc3)nc3n2CCS3)cc1,35*,-9,0,0,-8
O=C(CSc1nnnn1Cc1ccccc1)NCC(=O)c1ccccc1,-4,-24,0,-1,-18
SMILES,D2 PAM-1,D2 PAM-2,D2 ag-1,D2 ag-2,D2 antagonist
CCc1nn(CC(=O)Nc2c(C)cccc2C)c(=O)c2cc3sccc3n12,-6,nt,-1,nt,nt
COc1cccc(-c2nc(SCc3cc(=O)c4cc(Cl)ccc4[nH]3)n[nH]2)c1,-8,nt,-1,nt,nt
COc1ccc(/C=N/N2C(=O)CSC2=S)cc1Br,-4,-2,8,-2,33*
CCn1nnnc1NCc1ccc(Cl)cc1,14,-6,1,0,47*
COC(=O)[C@@]1(Cc2ccc(OC)cc2)[C@@H]2C(=CC(=O)[C@H]2CC(=O)C(=O)N(C)C)CN1C(=O)c1ccccc1,5,1,1,-2,-11
O=C(NCc1ccc(F)cc1)c1cc2sccc2n1Cc1ccc(F)cc1,31*,nt,1,nt,-5
O=C(NCc1cccs1)C1CCN(C(=O)N2CCOc3ccccc32)CC1,-5,nt,-1,nt,nt
CCC(=O)C1=C(c2ccc(F)cc2)N(C(=O)CC)n2c(nnc2-c2ccc(OC)cc2)S1,-4,nt,0,nt,nt
COc1ccc(NC(=S)NCC(c2cccnc2)N2CCOCC2)cc1 (stereo not drawn),30*,0,0,0,10
CCOC(=O)c1ccc(NC(=O)CSc2nc(-c3cccs3)cc(C(F)(F)F)c2C#N)cc1,-11,nt,nt,nt,nt
CCOC(=O)c1ccc(NC(=O)C2CCCN(c3ccc(Sc4ccc(C)cc4)nn3)C2)cc1 (stereo not drawn),12,nt,1,nt,nt
O=C(Cc1ccccc1)N/N=C/c1ccccc1Cl,1,-12,-1,-4,31*
Cc1oncc1C(=O)Nc1ccc(C(F)(F)F)cc1,4,-2,-2,13,36*
CN(CC1CCOCC1)C(=O)c1ccc2nc(Cc3cccc(Cl)c3)oc2c1,11,12,nt,3,nt
COc1ccc(CCNC(=O)C(=O)NCC(c2ccc3c(c2)OCO3)N2CCOCC2)cc1OC (stereo not drawn),9,nt,0,nt,nt
CCc1nc(-c2ccc(C)c(S(=O)(=O)N3CCN(c4ccc(C(C)=O)cc4)CC3)c2)no1,-13,nt,-1,nt,nt
O=C(CCN1CCN(S(=O)(=O)c2ccc(Cl)cc2)CC1)Nc1ccccc1F,8,-1,0,2,10
C/C(=C\C(=O)c1ccccc1)Nc1ccc(O)cc1,-5,56*,-1,?,-10
Cn1c(=O)c2c(ncn2CC(=O)N2CCN(c3ccc([N+](=O)[O-])cc3)CC2)n(C)c1=O,-1,-2,0,0,-4
N#Cc1cnn(-c2ccccc2)c1NC(=O)c1ccccc1F,80*,-2,0,7,14
O=c1[nH]c(CN2CCN(S(=O)(=O)/C=C/c3ccccc3)CC2)nc2ccccc12,-7,4,0,0,-35
COCC(=O)NC1CC2CCCC(C1)N2Cc1ccccc1 (stereo not drawn),-27,-19,0,-1,42*

# Screening data deposited in PubChem by National Center for Advancing Translational Sciences (NCATS).
